TrxR1 substrate – qHTS Assay for Substrates of Mammalian Selenoprotein Thioredoxin Reductase 1 (TrxR1): qHTS; AID 588456, 2011; Potency, µM (doses to about 114 µM), inactives show at the top dose activity change, negative = substrate turnover; purified TrxR1 substrate turnover, NADPH consumption readout; 390,000 tested, 0.01% active; further: potency means the concentration at half of the fitted maximal effect; nearly all actives have a fitted effect of over 50% in size
Target sequence (O89049 whole entry, looked up): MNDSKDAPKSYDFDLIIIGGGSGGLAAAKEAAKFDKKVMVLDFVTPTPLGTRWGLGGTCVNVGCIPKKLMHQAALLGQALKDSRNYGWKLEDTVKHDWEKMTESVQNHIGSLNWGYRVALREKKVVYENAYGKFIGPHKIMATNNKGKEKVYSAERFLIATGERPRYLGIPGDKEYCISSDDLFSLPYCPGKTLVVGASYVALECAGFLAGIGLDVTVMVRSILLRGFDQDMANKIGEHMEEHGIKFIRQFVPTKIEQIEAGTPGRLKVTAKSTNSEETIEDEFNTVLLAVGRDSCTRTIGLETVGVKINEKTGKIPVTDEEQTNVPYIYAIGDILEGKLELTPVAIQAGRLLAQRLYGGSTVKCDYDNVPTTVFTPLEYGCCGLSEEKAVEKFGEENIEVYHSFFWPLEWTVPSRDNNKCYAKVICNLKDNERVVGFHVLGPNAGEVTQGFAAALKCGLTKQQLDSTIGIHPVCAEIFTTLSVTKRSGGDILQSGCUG
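Rat TrxR1, dispensed at 90 nM, was prereduced with 400 uM NADPH (final) for 5 min at ~22 deg C, then incubated with compound 15 min before 400 uM selenite. A first-read NADPH fluorescence drop versus no-compound background flagged substrates.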
Six1-Eya2 inh – qHTS Assay for Inhibitors of the Six1/Eya2 Interaction | 360,000 tested, 0.56% active | AID 651725, 2012 | AlphaScreen GST-Six1/His-Eya2 binding, biochemical; hits give low values | activity change, % (test concentration not listed); in the data active means activity change below about -65%; inconclusive means mostly about -30% to -63%
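AlphaScreen with GST-Six1 and His-Eya2 (5X mix: 250 nM and 500 nM), glutathione donor and nickel acceptor beads; buffer 50 mM Tris pH 8.0, 300 mM NaCl, 1 mM TCEP; 1 h at 37 C in the dark.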
GALK inhibitor – qHTS Assay for Inhibitors of Human Galactokinase (GALK); 270,000 tested, 0.007% active; AID 1868, 2009; P51570; Potency, µM (titrated, usually from 57.5 µM), for inactives: top-dose activity change, negative = inhibition, hits mostly inhibitors; Purified GALK, Kinase-Glo residual ATP luminescence; further: potency means the concentration at half of the fitted maximal effect
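ATP-depletion format; final 35 uM ATP, 100 uM D-galactose, 5 nM enzyme; pH 8.0 HEPES/Mg2+ buffer; 60 min RT; luminescence read 10 min after detection reagent.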
TrxR1 inh – qHTS Assay for Inhibitors of Mammalian Selenoprotein Thioredoxin Reductase 1 (TrxR1): qHTS | recombinant rTrxR1, NADPH fluorescence consumption, selenite substrate | Potency, µM (series often up to 114 µM), for the others: top-dose activity change, negative = inhibition, hits mostly inhibitors | 390,000 tested, 1% active; further: potency means the concentration at half of the fitted maximal effect; nearly all actives have a fitted effect of over 65% in size
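Rat TrxR1 (90 nM in the dispensed reagent) was pre-reduced with 400 uM NADPH for 5 min at room temperature, then incubated with compound for 15 min. After 400 uM selenite was added, NADPH fluorescence (Ex 340/Em 450 nm) was followed for 8 min.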
CtBP-E1A inh – qHTS Assay for Inhibitors of the CtBP/E1A Interaction; CtBP / adenovirus E1A interaction (AlphaScreen); AlphaScreen GST-E1A/His-CtBP binding, 1536-well; hits give low values; activity change, % (no concentration beside the values); 340,000 tested, 0.49% active; in the data active means activity change below about -65%; inconclusive means mostly about -30% to -63%
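Homogeneous bead-based format: GST-tagged E1A captured on glutathione donor beads, His-tagged CtBP on nickel acceptor beads; compounds precede bead addition by 2 h at 37 °C.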
Eya2 phos inh – qHTS Assay for Inhibitors of the Phosphatase Activity of Eya2. recombinant Eya2, OMFP fluorescence dephosphorylation (OMFP is methylfluorescein phosphate). AID 488837, 2010. 330,000 tested, 0.006% active. Potency, µM (highest dose often 76.9 µM), for inactives: at the highest dose activity, negative = inhibition, actives largely listed as inhibitors. Protein phosphatase EYA2 (Homo sapiens), O00167; further: potency means the concentration at half of the fitted maximal effect
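Eya2 (0.2 uM) preincubated 10 min at ambient with compound, then OMFP substrate added at 50 uM; 10 min reaction in 50 mM HEPES pH 7.5, 50 mM NaCl, 5 uM MgCl2, 0.05% BSA, 1 mM DTT. Fluorescence read at Ex 485/Em 525 nm.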
Starred values were filed as active, the others as inactive; u = inconclusive; x = no result given; [ ] = dose if it differs, or a comment. Rows were chosen to be rich in hits. Some 1.5% of all compounds tested hit in one or more screens of this group. Unless noted, the call rests on the fitted dose curve; in most records, active means well fitted curve in the direction sought with a large enough effect; inconclusive means small, poorly fitted or top-dose-only effect, or another doubt; inactive means no such curve, though single readings can be large; an effect the other way counts as inactive or inconclusive. On the % scale 0 is the no-effect control and ±100 the full control effect.

SMILES	TrxR1 substrate	Six1-Eya2 inh	GALK inhibitor	TrxR1 inh	CtBP-E1A inh	Eya2 phos inh
Cn1cc(S(=O)(=O)N2CCCC2)cc1C(=O)Nc1ccc(C(F)(F)F)cc1	-3%	x	x	15%	x	x
O=C(NC(=S)NNS(=O)(=O)c1ccc(Cl)cc1)c1cccnc1	9%	-4	1%	18µM*	10	2%
Cc1ccccc1CS(=O)(=O)Cc1ccc(C(=O)NCc2ccccn2)o1	-3%	-18	-1%	50µM*	u	11%
CCc1nnc(NS(=O)(=O)c2ccc(NC(=S)NC(=O)c3ccc(F)cc3)cc2)s1	-3%	3	-3%	18µM*	-1	3%
O=S1(=O)CCOCCN1Cc1ccccc1	-3%[57.1 µM]	-2	x	-17%[57.1 µM]	8	10%
Cc1ccc(C(=O)N2C(=S)C(c3ccc(F)cc3)=NC23CCN(C)CC3)cc1	-10%	0	-3%	20µM*	7	-10%
COc1cccc(/C=N/NC(=O)CNC(=O)CCc2ccccc2)c1O	-1%	-69*	5%	15%	x	12%
CC(=NNc1nc2ccccc2s1)c1ccncn1	1%	u	x	10%	-78*	x
Cc1csc(Sc2ccc(C(=O)OCC(=O)Nc3ccc(OC(F)(F)F)cc3)cc2[N+](=O)[O-])n1	2%	u	-3%	-3%	-4	2%
Cc1ccnc(SCc2cc(=O)c(OC(=O)c3ccc(S(=O)(=O)N(C)C)cc3)co2)n1	2%	4	-2%	10µM*	-1	0%
O=C(Oc1oc(-c2ccco2)nc1C=Nc1ccccc1)c1ccoc1	10%	0	10%	3.5µM*	5	15%
Cc1c(C(=O)Nc2ccc(C(C)C)cc2)sc2nc[nH]c(=O)c12	-3%[57.1 µM]	x	x	19%[57.1 µM]	x	x
C/C(=N\Nc1ncc(Cl)cc1Cl)c1ccccn1	-6%[57.1 µM]	-87*	1%	-6%[57.1 µM]	-66*	-7%
O=C1CSC(c2cn(-c3ccccc3)nc2-c2cc3ccccc3o2)N1Cc1ccccc1 (stereo not given)	15%	-9	0%	20%	0	-11%
CC1CN(C(=O)COC(=O)c2ccc(N)c([N+](=O)[O-])c2)CC(C)O1 (stereo not given)	6%[57.1 µM]	-3	-1%	4%	-19	-4%
CCCOc1ccc(C(=O)Nc2cc(-c3nc4ccccc4[nH]3)ccc2C)cc1	20%	x	x	27%	x	x
Cc1ccccc1NC(=O)CSc1nnc(-c2ccco2)n1N	4%[57.1 µM]	5	x	6%[57.1 µM]	0	-6%
Cc1ccc(CNC(=O)CN2C(=O)CCc3cc(S(=O)(=O)N4CCCCC4)ccc32)cc1	1%[57.1 µM]	x	x	2%[57.1 µM]	x	x
Cc1ccc(-c2cc(-c3ccc4c(c3)OCO4)c(C#N)c(N)n2)o1	29%	8	6%	-23%	15	-5%
O=S(=O)(NCCc1nnc2ccc(SCc3ccccc3Cl)nn12)c1ccccc1	6%	x	x	13%	x	x
COc1ccc(-c2nc(SCC(=O)NCc3nc4ccccc4n3C)n3[nH]c(=O)cc3n2)cc1	3%[57.1 µM]	x	x	20%[57.1 µM]	x	x
COc1ccc(C(=O)NC(c2ccc(OC)c(OC)c2)c2cc(Cl)c3cccnc3c2O)cc1 (stereo not given)	-9%	x	x	-23%	x	x
Oc1cc(NCCN2CCOCC2)cc2cccnc12	0%	x	x	11µM*	x	0%
CCOc1cc(/C=N/NC(=O)CN(CCc2ccccc2)S(=O)(=O)c2ccc(NC(C)=O)cc2)ccc1O	-11%[57.1 µM]	-75*	1%	16%[57.1 µM]	0	-10%
CN(C)C(=O)COc1ccccc1C(=O)OCC(=O)Nc1ccc(Oc2ccc(Br)cc2)cc1	7%	x	x	21%	x	x
SMILES	TrxR1 substrate	Six1-Eya2 inh	GALK inhibitor	TrxR1 inh	CtBP-E1A inh	Eya2 phos inh
COc1cccc(/C=N/NC(=O)N/N=C/c2cccc(OC)c2O)c1O	-4%	u	4%	9%	u	-3%
Cn1c(=O)c([N+](=O)[O-])c(NCCCn2ccnc2)c2ccccc21	4%[57.1 µM]	-18	2%	14%[57.1 µM]	-14	-11%
COc1ccc(C(=O)NC(Cc2c[nH]c3ccccc23)C(=O)O)cc1 (stereo not given)	3%	0	x	14%	x	10%
CCc1cccc(NC(=O)c2oc3ccc4c(c3c2C)C(=O)CC(C)(C)O4)c1	-4%	x	x	9%	x	x
COc1cc([N+](=O)[O-])cc(/C=N/NC(=O)c2cccnc2)c1O	-28%	-90*	-2%	-27%	-92*	10%
Cc1onc(-c2ccccc2)c1C(=O)NC(=S)NNC(=O)c1ccccc1O	-7%	-85*	-3%	-20%[57.1 µM]	7	11%
N#CC(C#N)=C1c2cc(S(N)(=O)=O)ccc2-c2ccc(S(N)(=O)=O)cc21	9%	u	-3%	10µM*	-13	1%
COc1ccc(C(=O)CCN(C)C)c2ccccc12	1%	x	x	0.4µM*	x	x
C=CCc1c(C)nc(C)nc1N/N=C/c1ccc([N+](=O)[O-])cc1	-13%[57.1 µM]	-4	1%	1%[57.1 µM]	-12	16%
COC(=O)CC1Oc2ccc(F)cc2-n2cc(-c3ccc(C)cc3)nc21 (stereo not given)	10%[11.4 µM]	x	x	11%[11.4 µM]	x	x
O=C(N/N=C\c1c(O)ccc2ccccc12)c1ccc(Cn2cccn2)o1	-7%	-86*	x	-17%	-73*	16%
O=C(N/N=C/c1cc(Br)cc(Br)c1O)c1cccc(S(=O)(=O)N2CCOCC2)c1	-3%	-70*	2%	3%	-94*	4%
N#CC1=C(S)N(c2ccccc2)C(c2ccc(-c3cccc(Cl)c3)o2)NC1=O (stereo not given)	-4%	-4	-7%	40µM*	x	-3%
Cc1nc([N+](=O)[O-])c(SCC(O)CCl)n1Cc1ccc(Cl)cc1 (stereo not given)	3%[57.1 µM]	4	6%	14%[57.1 µM]	x	12%
CC(=O)c1ccc(OC(=O)CCc2ccccc2)cc1	1%	-79*	-1%	14%	u	-8%
Cc1[nH]c(-c2ccco2)nc1C(=O)O	4%	-6	-2%	18µM*	-8	0%

Screens as filed in PubChem BioAssay.
